Source: PubChem (National Center for Advancing Translational Sciences (NCATS))
Sampled rows, rich in hits. Any-hit rate of the full collection: about 11%.
hNpr1 antagonist: antagonists of human natriuretic peptide receptor Npr1 | HEK293 hNpr1 GloSensor cGMP, ANP-stimulated luminescence | 76,000 compounds, 1.6% hits | Potency, µM (highest dose often 46.3 µM), without a hit: at the top dose activity change, negative = inhibition, usual class: inhibitors | AID 1347048; calls by dose curve; also: nearly all actives have a fitted effect of over 60% in size
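Compound pre-incubated 30 min at room temperature on GloSensor-loaded HEK293 cells stably carrying hNpr1 and the pGS-40F cGMP biosensor. Stimulation uses hNppA at 0.1 nM final; luminescence is taken at baseline and 20 min post-agonist.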
FLuc inh: Photinus pyralis luciferase inhibition; purified P. pyralis luciferase, luminescence, biochemical; Potency, µM (highest dose often 115 µM), actives largely listed as inhibitors; 76,000 compounds, 2.5% hits; also: nearly all actives have a fitted effect of over 65% in size
Target sequence (P08659 whole entry, looked up): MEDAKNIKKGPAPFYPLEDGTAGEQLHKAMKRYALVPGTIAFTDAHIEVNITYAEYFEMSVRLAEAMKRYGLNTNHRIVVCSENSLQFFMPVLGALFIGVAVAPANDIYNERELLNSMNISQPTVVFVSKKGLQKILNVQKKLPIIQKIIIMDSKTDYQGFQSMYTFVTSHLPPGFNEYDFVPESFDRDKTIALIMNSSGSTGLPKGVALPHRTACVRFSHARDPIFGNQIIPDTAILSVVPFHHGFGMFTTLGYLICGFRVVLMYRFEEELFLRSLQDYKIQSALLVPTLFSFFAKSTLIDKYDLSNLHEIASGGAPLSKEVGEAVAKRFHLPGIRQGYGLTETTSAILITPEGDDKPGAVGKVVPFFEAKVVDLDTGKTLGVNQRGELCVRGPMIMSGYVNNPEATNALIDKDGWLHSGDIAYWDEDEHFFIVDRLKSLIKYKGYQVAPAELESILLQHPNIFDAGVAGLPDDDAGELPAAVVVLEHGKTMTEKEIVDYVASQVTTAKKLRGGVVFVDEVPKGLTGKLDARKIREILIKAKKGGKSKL
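Biochemical qHTS: compound (6-point titration) added to 10uM D-luciferin plus 10uM ATP in Tris acetate pH 7.5 buffer with Mg, Tween-20 and BSA, then purified enzyme at 10nM; light output imaged.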
HEK cytotox: kills HEK 293 cells; HEK 293 viability, ATP luminescence (CellTiter-Glo), 48-72 h; Potency, µM (highest dose often 115 µM), for inactives: at the top dose activity change, negative = cytotoxicity, hits mostly inhibitors; 94,000 compounds, 6.6% hits; AID 1345083; also: nearly all actives have a fitted effect of over 60% in size
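Read-out: CellTiter-Glo ATP luminescence. Cells: HEK 293, 250 cells/well. Exposure: 48 or 72 hr, 37 degree Celsius.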
NIH3T3 tox: kills NIH 3T3 cells; NIH 3T3 viability, CellTiter-Glo ATP luminescence, 48-72 h; Potency, µM (top dose mostly 96.7 µM), for inactives: top-dose activity change, negative = cytotoxicity, most hits filed as inhibitors; 94,000 compounds, 4.3% hits; AID 1345082; also: nearly all actives have a fitted effect of over 55% in size
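Viability of NIH 3T3 cells after 48 or 72 hr compound treatment at 37 °C was assessed by CellTiter-Glo, with luminescence imaged following a 10 min room-temperature step.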
The depositor's hits bear a star; i = inactive; ? = inconclusive; . = no result given; [ ] = remark or other dose. Unless noted, calls follow the shape of the dose curve; as a rule, active = well fitted curve in the direction sought with a large enough effect; inconclusive = small, poorly fitted or top-dose-only effect, or another doubt; inactive = no such curve, though single readings can be large; an effect the other way counts as inactive or inconclusive. % is scaled to controls: 0 for no effect and ±100 for the full control effect; potency is read from the fitted curve at half-maximal effect.

SMILES | hNpr1 antagonist | FLuc inh | HEK cytotox | NIH3T3 tox
O=C(Cc1ccc(Cl)cc1)N1CCC2(CC1)NC(=O)N(c1ccccc1Cl)N2 | -1% | i | 89µM* | 40µM*
CCc1cccc2c(C(CC(=O)NCc3ccc4c(c3)OCO4)c3ccc(OC)c(OC)c3)c[nH]c12 (centres undefined) | -21% | i | 35µM* | ?
CCOc1ccc(CC(=O)NC2CCCN(c3cc(-c4ccc(F)cc4)[nH]n3)C2)cc1OCC (centres undefined) | -1% | i | ? | ?
O=[S+]([O-])(c1ccccc1)N1CC2(COCCN(Cc3ccc(Cl)cc3)C2)C1 | -9%[70.6 µM] | i | ? | ?
CN1c2cc(C(=O)Nc3ccc(C(F)(F)F)cc3)ccc2C(=O)N2CCCCCC21 (centres undefined) | -22% | ? | ? | ?
CCCC1CCCN1C(=O)c1coc(COc2ccc3ccc(OC)cc3c2)n1 (centres undefined) | ? | i | ? | ?
CNC(=O)c1cc(C2CC2)nc2c1c(C1CCN(C(=O)c3cccc(OC)c3)C1)nn2C (centres undefined) | . | . | 79µM* | ?
CCOc1nccn2c(-c3ccc(CNc4ccc(OC)nc4)cc3)cnc12 | -14%[70.6 µM] | 22µM* | ? | ?
CC1=C[C@@H](CNC(=O)CC(C)(C)CC(=O)O)[C@H](C(C)C)C[C@H]1Cc1nc2ccc(F)cc2[nH]1 | 3% | i | -4% | -1%
CCCC(=O)Nc1cccc(C(=O)NCCN2N=C(c3ccccc3)CCC2=O)c1 | -9% | i | ? | -17%
O=C(Cc1ccsc1)N1CC(c2noc(COc3ccccc3)n2)C1 | -9% | i | ? | -21%
COc1ccc(C(=O)N2CCCN(c3cc(-c4ccccc4)[nH]n3)CC2)cc1F | -14% | i | ? | -14%
CCCN1CC(Oc2ccc(-c3noc(-c4cccnc4)n3)cc2)C1 | -25% | i | ? | ?
Cc1ccc(-c2cc3c(nc2-c2ccccc2)nc(C(=O)NCCN(C)C)n3C)cc1 | 3%[70.6 µM] | i | 40µM* | 11µM*
COc1ccc(-c2cnc3n[nH]c(-c4ccc(F)cc4C)c3n2)cn1 | -3%[70.6 µM] | i | 50µM* | 50µM*
O=C1Nc2ccccc2CC12CCN(Cc1ccc(F)cc1)C2 (centres undefined) | 0%[70.6 µM] | i | 71µM* | -24%[138 µM]
Cc1cc(C)cc(-c2ccc(CN3CCCC3C(=O)NCC3CC3)cc2)c1 (centres undefined) | . | . | 40µM* | 40µM*
COc1ccc(CN2CCc3nc(C(=O)NCc4ccncc4)oc3CC2)cc1 | ? | i | ? | ?
O=C(CNC(=O)c1cccc(-c2ccc(C(F)(F)F)cc2)c1)NCc1cccs1 | . | . | 40µM* | ?
COc1ccc(NC(=O)Cn2c(-c3ccc(F)cc3)nc(C)c(CCO)c2=O)cc1Cl | -22% | i | 35µM* | ?
CN(C)c1ncc2c(n1)C(C)(C(=O)NCc1cccc(Cl)c1)CCC2 (centres undefined) | -22%[70.6 µM] | i | 100µM* | ?
CCc1cccc2c(C(CC(=O)NCCOC)c3ccc(OC)cc3OC)c[nH]c12 (centres undefined) | 3% | i | ? | -8%
Cc1ccccc1CC(=O)N1CCCC(c2noc(COc3ccccc3)n2)C1 (centres undefined) | -15% | i | 45µM* | ?
COc1ccc(NC(=O)N2Cc3[nH]cnc3C[C@H]2c2nc(-c3ccc(F)c(Cl)c3)no2)cc1 | ? | ? | ? | 32µM*
Cc1nn(-c2ccccc2)c2c1C(C(C)C)N(C1CN(C(=O)Cc3ccccc3)C1)C2=O (centres undefined) | . | . | 50µM* | ?
SMILES | hNpr1 antagonist | FLuc inh | HEK cytotox | NIH3T3 tox
O=C(NCc1ccccc1)c1ccc(-c2ccc(N3CCSCC3)nc2)cc1 | -1% | i | ? | ?
O=C1CCN(CC(O)CC(F)(F)F)c2ccc(F)cc2CN1C1CCCC1 (centres undefined) | . | . | ? | -31%
O=C(c1ccc(C(F)(F)F)cc1)N1CCC(C(=O)N2CCC(c3ccccc3)CC2)CC1 | . | . | 45µM* | ?
FC(F)(F)Oc1ccc(CNC2(Cc3cc(-c4ccccn4)on3)COC2)cc1 | -2%[70.6 µM] | i | ? | -22%[138 µM]
COc1cccc(C(=O)NCCNC(=O)c2cccc(-c3ccc(C(F)(F)F)cc3)c2)c1 | . | . | -21% | -31%
COc1cccc(Nc2ncc(-c3cccc(N(C)C)c3)c3c2OCC3)c1 | ? | ? | -66%[172 µM] | ?
Clc1ccc(Cn2ccnc2-c2cc3n(n2)CCCNC3)cc1Cl | -4% | i | ? | 25µM*
COc1cccc(-c2cc(C(=O)N3CCc4c(c(-c5nncn5C)nn4C)C3)[nH]n2)c1 | 3% | ? | -21% | -3%
